Source: PubChem BioAssay (NMMLSC)
Hits are enriched below; roughly 1.2% of the tested compounds scored in any of these assays.
CIT2-GFP yeast = modulators of CIT2-GFP expression in yeast, primary screen, S. cerevisiae, GFP fusion, multiplex flow cytometry, MLPCN library | S. cerevisiae CIT2-GFP strain, 3 h; 100 means same as DMSO wells | AID 2029, 2009 | GFP response vs DMSO, % at 10 µM | actives 0.065% (n = 320,000);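 active = GFP response relative to DMSO above a set limit, near the screen mean plus 3 SD, cut at about 150% in these data; inconclusive = Fewer than 70 cells measured for a yeast strain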;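 also: ratio of well median GFP fluorescence to mean of DMSO wells on the plate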
AGP1 TOR yeast = modulators of AGP1-GFP expression in yeast TOR pathway, primary screen, cell-based, multiplex flow cytometry, S. cerevisiae, MLPCN library; GFP response vs DMSO, % at 10 µM; 3 h; GFP as percent of DMSO wells; actives 0.02% (n = 320,000);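 active = GFP response relative to DMSO above a set limit, near screen average plus 3 SD, cut at about 150% in these data; inconclusive = fewer than 70 cells counted for the yeast strain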;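 also: median GFP channel fluorescence of the gated AGP1 strain per well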
LAP4-GFP MLPCN = modulators of LAP4-GFP expression in yeast, primary screen, S. cerevisiae, multiplex flow cytometry, MLPCN library; 3 h; median GFP as percent of DMSO wells; GFP response vs DMSO, % at 10 µM; actives 0.34% (n = 320,000);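 active = GFP response vs DMSO above a set limit, about the screen mean plus 3 SD, cut at about 150% in these data; inconclusive = under 70 cell events counted for the yeast strain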
RPL19A-GFP yeast = RPL19A-GFP expression modulators in yeast, primary screen, cell-based, S. cerevisiae, multiplex flow cytometry, MLPCN; S. cerevisiae RPL19A-GFP strain, 3 h; hits give low values; percent response vs DMSO, % at 10 µM; actives 0.3% (n = 330,000); AID 2025, 2009;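 active = percent response vs DMSO below 50%; inconclusive = fewer than 70 events counted for the yeast strain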;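 also: median channel GFP fluorescence of the barcoded RPL19A-GFP strain; ratio of sample median GFP to plate DMSO average so 100% = DMSO; lower means less RPL19A-GFP as with rapamycin TOR inhibition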
DSG3 Ab inh = inhibitors of pemphigus antibody binding to DSG3, primary screen, biochemical, bead-based, flow cytometry, scFv-GFP; DSG3-coupled beads, scFv-anti-DSG3-GFP binding; hits give low values; binding (percent of control), % at 10 µM; actives 0.48% (n = 310,000); AID 588358, 2011;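 active = binding more than 3 SD below its plate's average and above zero; inconclusive = below that plate limit but binding exactly zero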;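 also: hits lower antibody fragment binding to DSG3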
MEP2 TOR yeast = modulators of MEP2-GFP levels in yeast, primary screen, S. cerevisiae, multiplex flow cytometry, MLPCN library; S. cerevisiae MEP2-GFP strain, 3 h; 100% = DMSO control level; GFP response vs DMSO, % at 10 µM; actives 0.51% (n = 330,000); AID 2016, 2009;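 active = GFP response versus DMSO above a set limit, roughly screen mean plus 3 SD, cut at about 180% in these data; inconclusive = fewer than 70 cells counted for a yeast strain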;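 also: median GFP fluorescence of the barcode-gated MEP2-GFP cells per well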
Active calls of the source: *; ? = inconclusive; . = no result given; [ ] = dose if it differs, or a comment.

SMILES	CIT2-GFP yeast	AGP1 TOR yeast	LAP4-GFP MLPCN	RPL19A-GFP yeast	DSG3 Ab inh	MEP2 TOR yeast
O=c1[nH]cc(COCC(F)CCl)c(=O)[nH]1 (configuration not stated)	94.7	101.2	92.1	95.9	72.4*	94.6
O=C(Nc1cccc(Cl)c1N1CCCC1)c1ccc([N+](=O)[O-])o1	66.9	80.8	211.2*	82.1	97.8	82.4
CC1(C)C2CCC(C2)C1(C)NC(=O)CN1CCOCC1 (configuration not stated)	?	?	91.6	41.8*[may fluoresce violet]	92.1	307.9*[may fluoresce violet]
COc1ccccc1-c1coc2c(CN3CCN(C)CC3)c(O)ccc2c1=O	97.5	103.5	100.9	101.3	.	99.8
CC(=O)NC1(C(F)(F)F)C(=O)Nc2c1c(=O)[nH]c(=O)n2CCc1ccccc1 (configuration not stated)	82.8	28.7	97.8	51.0	117.4	176.0*
CCc1nn(CC(=O)NCCc2ccc(S(N)(=O)=O)cc2)c(=O)c2cc3sccc3n12	105.2	105.3	106.2	106.1	82.5*	104.9
O=C(/C=C/c1ccc(F)cc1)c1cc(Br)ccc1O	117.1	109.7	101.5	105.7	94.8	109.2
O=C(O)C(c1ccccc1)N1C(=O)/C(=C/c2cccs2)SC1=S (configuration not stated)	99.6	100.0	105.0	98.8	94.8	93.8
C[C@@H]1CN([C@H](C)CO)C(=O)CCCn2nncc2CO[C@@H]1CN(C)S(=O)(=O)c1ccccc1	.	.	.	.	97.4	.
CC1CCN(S(=O)(=O)c2cccc(C(=O)Nc3nccs3)c2)CC1	152.2*	111.5	165.9*	104.9	99.9	213.7*
CCC(=O)N(Cc1ccco1)c1nc(-c2ccc(OC)cc2)cs1	106.8	111.8	101.3	98.1	98.1	106.6
NC(=O)c1cccc(-c2noc(-c3ccccc3F)n2)c1	?	16.8	69.1	87.5	100.4	202.7*[may fluoresce violet]
CCCNC(=O)CCc1c(C)nc2nc(-c3cc(OC)cc(OC)c3)nn2c1C	111.8	98.6	86.6	94.5	.	94.3
C#CCOCCOCCOCCNc1nc(N2CCN(C(=O)CCCCCCCCCCNC(=O)[C@H](CCCCN)n3cc(C[C@@H](C)CC)nn3)CC2)nc(N2CCN(C(=O)CCCCCCCCCCNC(=O)[C@H](CCCN=C(N)N)n3cc(C[C@@H](C)CC)nn3)CC2)n1	99.4	99.2	198.5*	63.3	164.3	114.4
COc1ccc2nc(SCC(=O)Nc3cc(OC)c(OC)cc3C(=O)O)c(C)cc2c1	95.8	101.2	112.6	95.5	114.7	100.3
CCOC(=O)C(Cc1ccccc1)NC(=O)CCc1c(C)nc2nc(C)nn2c1C (configuration not stated)	100.1	94.8	94.6	94.3	85.9*	92.2
CCOC(=O)c1cnc2c(-c3cccc(Br)c3)cnn2c1C	96.3	93.0	93.7	96.6	.	105.8
O=C(COc1c(Br)cc(Br)c2cccnc12)N1CCCCC1	95.9	96.5	122.9	98.0	103.8	119.6
Cc1ccc(C(=O)NCCc2sc(C)nc2C)cc1	?	?	83.5	31.1*[may fluoresce violet]	125.1	222.2*[may fluoresce violet]
CCCCCC(=O)N1C[C@@H](O)[C@H](n2cc(COC(=O)c3ccccc3)nn2)C[C@@H]1c1ccc(Cl)cc1	.	.	.	.	109.5	.
Cc1ccc2c(c1)c1c3n2CCN(C(=O)CN2CCN(C)CC2)C3CCC1 (configuration not stated)	96.0	93.0	92.5	94.6	128.3	94.4
O=C(Nc1nc2c(s1)CCCC2)c1cc2n(n1)C(C(F)(F)F)CC(C1CC1)N2 (configuration not stated)	?	.	85.5	61.4	79.6	182.1*[may fluoresce violet]
Cc1ccc(CNC(=O)COC(=O)Cc2ccc(-c3ccccc3)cc2)cc1	90.3	82.8	75.7	97.9	93.3	60.5
O=C(Nc1ccc2c(c1)oc1ccccc12)C1CC1	81.8	102.0	138.6	89.2	108.0	102.7
O=C(COC(=O)Cc1ccc(-c2ccccc2)cc1)NCc1ccc(F)cc1	91.8	93.7	104.6	99.9	19.4*	106.1
SMILES	CIT2-GFP yeast	AGP1 TOR yeast	LAP4-GFP MLPCN	RPL19A-GFP yeast	DSG3 Ab inh	MEP2 TOR yeast
N#Cc1c(NC2CCCCC2)nc(-c2ccco2)c2c1CCCC2	64.1	17.6	104.5	94.5	108.9	96.5
COc1ccccc1NC(=O)Cn1nnc(-c2ccccc2NC(=O)c2ccco2)n1	100.1	103.4	85.8	96.5	115.2	195.0*
Nc1ccccc1C#Cc1ccc([N+](=O)[O-])cc1	86.8	96.1	117.8	91.5	106.7	94.7
CCN1CCN(c2cc(C)c3cc(NC(=O)c4ccc(OC)c(OC)c4)ccc3n2)CC1	98.2	97.3	102.4	100.6	99.0	98.8
CCc1cc(C(=O)Cc2ccccn2)c(O)cc1O	?	13.7	72.8	62.9	96.6	269.6*[may fluoresce violet]
COc1c(OC)c2[nH]c(=O)cc3c4ccccc4n(c1=O)c23	?	?	100.0	17.6*[may fluoresce violet]	.	364.9*[may fluoresce violet]
CCn1c(O)c(N=NC(=O)CNC(=O)c2cccnc2)c2ccccc21	.	.	.	.	106.6	.
COc1ccc(CC(NC(C)=O)C(=O)NC2CCN(c3nnnn3-c3ccccc3)CC2)cc1 (configuration not stated)	?	?	92.0	29.7*[may fluoresce violet]	96.9	205.2*[may fluoresce violet]
COc1ccc(NC(=S)N/N=C2/CCCc3c(C)cc(C)cc32)cc1	97.3	98.4	99.5	102.6	-6.5*	98.8
Cc1cccc(N=c2c([N+](=O)[O-])nn(-c3ccc(Cl)cc3)n2O)c1	101.2	87.6	154.3*	93.8	106.0	89.9
CC(/C=C/c1ccco1)=N\NC(=O)COc1ccc(C)c(C)c1	90.6	85.9	86.3	94.5	96.9	87.4
CC(=O)N1CCOc2ccc(S(=O)(=O)N3CCN(c4cc(C)ccc4C)CC3)cc21	102.8	100.6	116.7	96.9	109.2	102.3
COc1ccc(NC(=S)Nc2cccc(S(=O)(=O)N3CCCCC3)c2)cc1	?	?	54.1	22.6*[may fluoresce violet]	107.4	259.0*[may fluoresce violet]
Nc1c(C(=O)Nc2ccccc2)c2nc3ccccc3nc2n1CCCN1CCOCC1	?	?	78.3	41.7*[may fluoresce violet]	98.0	116.7
CCCC(c1nnnn1CCOC)N1CCN(Cc2ccccc2)CC1 (configuration not stated)	92.0	106.9	95.1	100.0	82.0	109.0
COc1ccc(CNC(=O)CN(C)S(=O)(=O)c2ccc(Br)s2)cc1	95.0	89.9	85.5	92.4	?	97.1
O=C(COn1nnc2ccc(Cl)cc21)NC12CC3CC(CC(C3)C1)C2	104.3	107.5	106.7	100.0	85.6*	104.8
O=C(CN1C(=O)/C(=C2\SC(=S)N(CCS(=O)(=O)O)C2=O)c2ccccc21)Nc1cccc(Br)c1	101.2	79.4	77.2	91.8	44.7*	92.6
